Out of some 5,500 compounds screened, about 2,000 (36%) were called active. About 18% were inconclusive and are not listed. No stated cut-off is given here; in the data, active means normalized growth mostly below about 0.91 (no sharp cut-off); inconclusive means no clear call, values can overlap the other calls; inactive means mostly above about 0.92. This is one part of the list.
Assay: chemical genetic growth profiling, strain panel (AID 1159580);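 further: tested at 20 µM; growth read once vehicle control cultures reached saturation at 30 °C; 1 = growth at the plate median or of vehicle wells; lower values mean less growth of the strain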
Conditions: growth OD
[1] = S. cerevisiae deletion strains, locus YDL101C, strain DUN1, active compounds read low
[2] = S. cerevisiae deletion strains, locus YHR030C, strain SLT2, active compounds read low
[3] = S. cerevisiae deletion strains, locus YJL095W, strain BCK1, active compounds read low
[4] = S. cerevisiae deletion strains, locus YOR061W, strain CKA2, active compounds read low

Measured: normalized growth

O=C(NNC(=S)Nc1ccc(Cl)cc1)c1ncc(C(F)(F)F)cc1Cl
inactive: S. cerevisiae deletion strains, locus YAR019C, strain CDC15, active compounds read low 0.968 | S. cerevisiae deletion strains, locus YBL105C, strain PKC1, active compounds read low 0.99 | S. cerevisiae deletion strains, locus YBR135W, strain CKS1, active compounds read low 0.992 | S. cerevisiae deletion strains, locus YBR136W, strain MEC1, active compounds read low 0.985 | S. cerevisiae deletion strains, locus YBR160W, strain CDC28, active compounds read low 0.994 | S. cerevisiae deletion strains, locus YDL017W, strain CDC7, active compounds read low 0.989 | S. cerevisiae deletion strains, locus YDL028C, strain MPS1, active compounds read low 0.988 | [1] 0.985 | S. cerevisiae deletion strains, locus YDL108W, strain KIN28, active compounds read low 0.986 | S. cerevisiae deletion strains, locus YDL132W, strain cdc53, active compounds read low 0.966 | S. cerevisiae deletion strains, locus YDL214C, strain PRR2, active compounds read low 0.956 | S. cerevisiae deletion strains, locus YDR052C, strain DBF4, active compounds read low 0.991 | S. cerevisiae deletion strains, locus YDR054C, strain cdc34, active compounds read low 0.961 | S. cerevisiae deletion strains, locus YDR226W, strain ADK1, active compounds read low 0.982 | S. cerevisiae deletion strains, locus YDR477W, strain SNF1, active compounds read low 0.935 | S. cerevisiae deletion strains, locus YER123W, strain YCK3, active compounds read low 0.863 | S. cerevisiae deletion strains, locus YER133W, strain GLC7, active compounds read low 0.94 | S. cerevisiae deletion strains, locus YFL009W, strain cdc4, active compounds read low 0.975 | S. cerevisiae deletion strains, locus YFL029C, strain CAK1, active compounds read low 0.973 | S. cerevisiae deletion strains, locus YFR003C, strain YPI1, active compounds read low 0.991 | S. cerevisiae deletion strains, locus YFR019W, strain FAB1, active compounds read low 1 | S. cerevisiae deletion strains, locus YFR028C, strain CDC14, active compounds read low 0.984 | S. cerevisiae deletion strains, locus YGR040W, strain KSS1, active compounds read low 0.929 | S. cerevisiae deletion strains, locus YGR052W, strain FMP48, active compounds read low 0.942 | S. cerevisiae deletion strains, locus YGR092W, strain DBF2, active compounds read low 0.755 | [2] 0.901 | S. cerevisiae deletion strains, locus YHR079C, strain IRE1, active compounds read low 0.768 | S. cerevisiae deletion strains, locus YHR082C, strain KSP1, active compounds read low 1.08 | S. cerevisiae deletion strains, locus YHR205W, strain SCH9, active compounds read low 0.981 | S. cerevisiae deletion strains, locus YIL147C, strain SLN1, active compounds read low 0.972 | [3] 0.791 | S. cerevisiae deletion strains, locus YJL128C, strain PBS2, active compounds read low 0.971 | S. cerevisiae deletion strains, locus YJL157C, strain FAR1, active compounds read low 0.912 | S. cerevisiae deletion strains, locus YJR016C, strain ILV3, active compounds read low 0.974 | S. cerevisiae deletion strains, locus YJR066W, strain TOR1 (second series), active compounds read low 0.885 | S. cerevisiae deletion strains, locus YJR066W, strain TOR1, active compounds read low 1.01 | S. cerevisiae deletion strains, locus YKL048C, strain ELM1, active compounds read low 0.986 | S. cerevisiae deletion strains, locus YKL067W, strain YNK1, active compounds read low 0.95 | S. cerevisiae deletion strains, locus YKL101W, strain HSL1, active compounds read low 0.926 | S. cerevisiae deletion strains, locus YKL193C, strain SDS22, active compounds read low 0.984 | S. cerevisiae deletion strains, locus YKL203C, strain TOR2, active compounds read low 1.01 | S. cerevisiae deletion strains, locus YLR113W, strain HOG1, active compounds read low 0.886 | S. cerevisiae deletion strains, locus YLR133W, strain CKI1, active compounds read low 0.932 | S. cerevisiae deletion strains, locus YLR403W, strain SFP1, active compounds read low 0.91 | S. cerevisiae deletion strains, locus YML070W, strain DAK1, active compounds read low 0.93 | S. cerevisiae deletion strains, locus YMR001C, strain CDC5, active compounds read low 0.986 | S. cerevisiae deletion strains, locus YMR205C, strain PFK2 (second series), active compounds read low 0.956 | S. cerevisiae deletion strains, locus YMR277W, strain FCP1, active compounds read low 0.966 | S. cerevisiae deletion strains, locus YNL006W, strain LST8, active compounds read low 0.991 | S. cerevisiae deletion strains, locus YNL020C, strain ARK1, active compounds read low 0.929 | S. cerevisiae deletion strains, locus YNL161W, strain CBK1, active compounds read low 0.981 | S. cerevisiae deletion strains, locus YNL183C, strain NPR1, active compounds read low 0.854 | S. cerevisiae deletion strains, locus YNL207W, strain RIO2, active compounds read low 0.973 | S. cerevisiae deletion strains, locus YNL222W, strain SSU72, active compounds read low 0.979 | S. cerevisiae deletion strains, locus YNL307C, strain MCK1 (second series), active compounds read low 0.912 | S. cerevisiae deletion strains, locus YOL078W, strain AVO1, active compounds read low 0.972 | S. cerevisiae deletion strains, locus YOL136C, strain PFK27, active compounds read low 0.939 | [4] 0.925 | S. cerevisiae deletion strains, locus YOR119C, strain RIO1, active compounds read low 0.962 | S. cerevisiae deletion strains, locus YOR231W, strain MKK1, active compounds read low 0.843 | S. cerevisiae deletion strains, locus YOR329C, strain SCD5, active compounds read low 0.99 | S. cerevisiae deletion strains, locus YPL031C, strain PHO85, active compounds read low 0.901 | S. cerevisiae deletion strains, locus YPL153C, strain RAD53, active compounds read low 0.882 | S. cerevisiae deletion strains, locus YPL204W, strain HRR25, active compounds read low 0.86 | S. cerevisiae deletion strains, locus YPL209C, strain IPL1, active compounds read low 0.992 | S. cerevisiae deletion strains, locus YPL256C, strain CLN2, active compounds read low 0.875 | S. cerevisiae deletion strains, locus YPR025C, strain CCL1, active compounds read low 0.98 | S. cerevisiae deletion strains, locus YPR106W, strain ISR1, active compounds read low 0.987 | S. cerevisiae deletion strains, locus YPR111W, strain DBF20, active compounds read low 0.987 | S. cerevisiae deletion strains, strain NNK1, active compounds read low 0.995 | S. cerevisiae deletion strains, strain TSCII, active compounds read low 0.968

CC(N)C(O)c1ccc(O)c(O)c1 (configuration not stated)
inactive: S. cerevisiae deletion strains, locus YAL013W, strain DEP1, active compounds read low 1 | S. cerevisiae deletion strains, locus YBR021W, strain FUR4, active compounds read low 0.982 | S. cerevisiae deletion strains, locus YBR229C, strain ROT2, active compounds read low 0.98 | S. cerevisiae deletion strains, locus YCL029C, strain bik1, active compounds read low 0.981 | S. cerevisiae deletion strains, locus YDL035C, strain GPR1, active compounds read low 0.988 | S. cerevisiae deletion strains, locus YDL074C, strain BRE1, active compounds read low 1.02 | [1] 0.998 | S. cerevisiae deletion strains, locus YDL134C, strain PPH21, active compounds read low 1.01 | S. cerevisiae deletion strains, locus YDL185W, strain tfp1, active compounds read low 0.977 | S. cerevisiae deletion strains, locus YDL192W, strain arf1, active compounds read low 0.973 | S. cerevisiae deletion strains, locus YDR101C, strain arx1, active compounds read low 0.992 | S. cerevisiae deletion strains, locus YDR150W, strain NUM1, active compounds read low 0.999 | S. cerevisiae deletion strains, locus YDR162C, strain NBP2, active compounds read low 1.04 | S. cerevisiae deletion strains, locus YDR318W, strain mcm21, active compounds read low 0.979 | S. cerevisiae deletion strains, locus YDR388W, active compounds read low 0.98 | S. cerevisiae deletion strains, locus YDR502C, strain sam2, active compounds read low 0.999 | S. cerevisiae deletion strains, locus YEL061C, strain CIN8, active compounds read low 0.998 | S. cerevisiae deletion strains, locus YER110C, active compounds read low 0.97 | S. cerevisiae deletion strains, locus YER155C, strain BEM2, active compounds read low 0.994 | S. cerevisiae deletion strains, locus YER167W, strain BCK2, active compounds read low 0.98 | S. cerevisiae deletion strains, locus YGL078C, strain dbp3, active compounds read low 0.994 | S. cerevisiae deletion strains, locus YGL086W, strain mad1, active compounds read low 0.98 | S. cerevisiae deletion strains, locus YGL248W, strain PDE1, active compounds read low 0.991 | S. cerevisiae deletion strains, locus YGR078C, strain PAC10, active compounds read low 1.02 | S. cerevisiae deletion strains, locus YGR135W, strain pre9, active compounds read low 1.01 | S. cerevisiae deletion strains, locus YGR229C, strain SMI1, active compounds read low 1.02 | S. cerevisiae deletion strains, locus YGR252W, strain gcn5, active compounds read low 0.901 | [2] 0.99 | S. cerevisiae deletion strains, locus YHR079C, strain IRE1 (second series), active compounds read low 0.976 | S. cerevisiae deletion strains, locus YHR094C, strain hxt1, active compounds read low 0.988 | S. cerevisiae deletion strains, locus YHR129C, strain ARP1, active compounds read low 0.997 | S. cerevisiae deletion strains, locus YHR200W, strain rpn10, active compounds read low 0.971 | S. cerevisiae deletion strains, locus YIL066C, strain RNR3, active compounds read low 0.986 | S. cerevisiae deletion strains, locus YIL073C, strain SPO22, active compounds read low 0.958 | S. cerevisiae deletion strains, locus YIL125W, strain kgd1, active compounds read low 0.988 | S. cerevisiae deletion strains, locus YIR030C, strain dcg1, active compounds read low 0.993 | [3] 1.02 | S. cerevisiae deletion strains, locus YJL134W, strain LCB3, active compounds read low 0.993 | S. cerevisiae deletion strains, locus YJL168C, strain set2, active compounds read low 0.984 | S. cerevisiae deletion strains, locus YJL187C, strain SWE1 (second series), active compounds read low 1.01 | S. cerevisiae deletion strains, locus YJR043C, strain POL32, active compounds read low 1.01 | S. cerevisiae deletion strains, locus YJR075W, strain HOC1, active compounds read low 1.01 | S. cerevisiae deletion strains, locus YKL009W, strain mrt4, active compounds read low 0.972 | S. cerevisiae deletion strains, locus YKL068W, active compounds read low 0.991 | S. cerevisiae deletion strains, locus YKL085W, strain MDH1 (second series), active compounds read low 0.98 | S. cerevisiae deletion strains, locus YKL085W, strain MDH1, active compounds read low 0.98 | S. cerevisiae deletion strains, locus YKL190W, strain CNB1, active compounds read low 1 | S. cerevisiae deletion strains, locus YKR001C, strain vps1, active compounds read low 0.993 | S. cerevisiae deletion strains, locus YLR039C, strain RIC1, active compounds read low 1.01 | S. cerevisiae deletion strains, locus YLR058C, strain SHM2, active compounds read low 0.989 | S. cerevisiae deletion strains, locus YLR102C, strain apc9, active compounds read low 0.989 | S. cerevisiae deletion strains, locus YLR262C, strain YPT6, active compounds read low 0.997 | S. cerevisiae deletion strains, locus YLR268W, strain sec22, active compounds read low 1.01 | S. cerevisiae deletion strains, locus YLR330W, strain CHS5, active compounds read low 0.99 | S. cerevisiae deletion strains, locus YLR342W, strain FKS1 (second series), active compounds read low 0.976 | S. cerevisiae deletion strains, locus YLR371W, strain rom2, active compounds read low 0.971 | S. cerevisiae deletion strains, locus YLR418C, strain cdc73, active compounds read low 1.04 | S. cerevisiae deletion strains, locus YML016C, strain PPZ1, active compounds read low 0.991 | S. cerevisiae deletion strains, locus YML032C, strain rad52, active compounds read low 0.971 | S. cerevisiae deletion strains, locus YML124C, strain tub3, active compounds read low 0.983 | S. cerevisiae deletion strains, locus YMR078C, strain ctf18, active compounds read low 0.971 | S. cerevisiae deletion strains, locus YMR223W, strain ubp8, active compounds read low 0.968 | S. cerevisiae deletion strains, locus YMR263W, strain SAP30, active compounds read low 1.02 | S. cerevisiae deletion strains, locus YMR307W, strain GAS1, active compounds read low 0.95 | S. cerevisiae deletion strains, locus YNL067W, strain RPL9B, active compounds read low 1.02 | S. cerevisiae deletion strains, locus YNL128W, strain TEP1, active compounds read low 0.996 | S. cerevisiae deletion strains, locus YNL153C, strain GIM3, active compounds read low 1.03 | S. cerevisiae deletion strains, locus YNL233W, strain BNI4, active compounds read low 1.02 | S. cerevisiae deletion strains, locus YNL250W, strain rad50, active compounds read low 0.978 | S. cerevisiae deletion strains, locus YNL271C, strain bni1, active compounds read low 0.973 | S. cerevisiae deletion strains, locus YNL298W, strain CLA4, active compounds read low 0.982 | S. cerevisiae deletion strains, locus YNL307C, strain MCK1, active compounds read low 0.99 | S. cerevisiae deletion strains, locus YNL322C, strain KRE1, active compounds read low 0.997 | S. cerevisiae deletion strains, locus YNR052C, strain pop2, active compounds read low 0.959 | S. cerevisiae deletion strains, locus YOL006C, strain TOP1, active compounds read low 1.02 | S. cerevisiae deletion strains, locus YOL012C, strain htz1 0.931 | S. cerevisiae deletion strains, locus YOL147C, strain pex11, active compounds read low 0.983 | [4] 0.998 | S. cerevisiae deletion strains, locus YOR069W, strain VPS5, active compounds read low 0.991 | S. cerevisiae deletion strains, locus YOR136W, strain idh2, active compounds read low 0.972 | S. cerevisiae deletion strains, locus YOR144C, strain elg1, active compounds read low 0.977 | S. cerevisiae deletion strains, locus YOR184W, strain ser1, active compounds read low 0.971 | S. cerevisiae deletion strains, locus YOR316C, strain cot1, active compounds read low 0.981 | S. cerevisiae deletion strains, locus YPL055C, strain LGE1, active compounds read low 1.03 | S. cerevisiae deletion strains, locus YPL241C, strain CIN2, active compounds read low 1 | S. cerevisiae deletion strains, locus YPR119W, strain clb2, active compounds read low 0.995 | S. cerevisiae deletion strains, locus YPR141C, strain kar3, active compounds read low 0.976 | S. cerevisiae deletion strains, locus YPR163C, strain tif3, active compounds read low 0.987 | S. cerevisiae deletion strains, locus YPR167C, strain met16, active compounds read low 0.986 | S. cerevisiae deletion strains, strain wtn01, active compounds read low 1.01 | S. cerevisiae strains, strain wild type, active compounds read low 0.994

From PubChem BioAssay AID1159580 (chemical genetic matrix, 2015)
